Test results published in PubChem BioAssay (NCI).
Compounds without any hit were thinned out: in the full panel of roughly 83,000, 20% have a hit.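 Growth was measured after 48 h exposure to one concentration of compound in 96-well plates. Values under 10 count as active.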 Active and inactive are the calls of the source.

Columns and labels:
Assay in all cases: NCI-60 one-dose screen, 48 h (100 = growth as untreated, 0 = no growth, -100 = all killed)
Conditions in all cases: 10 µM unless noted
SR leukemia = system: SR leukemia
RPMI-8226 leukemia = system: RPMI-8226 leukemia
OVCAR-8 ovarian = system: OVCAR-8 ovarian
OVCAR-5 ovarian = system: OVCAR-5 ovarian
OVCAR-4 ovarian = system: OVCAR-4 ovarian
SK-OV-3 ovarian = system: SK-OV-3 ovarian
IGROV1 ovarian = system: IGROV1 ovarian
OVCAR-3 ovarian = system: OVCAR-3 ovarian
HS 578T breast = system: HS 578T breast
NCI/ADR-RES ovarian = system: NCI/ADR-RES ovarian
T-47D breast = system: T-47D breast
BT-549 breast = system: BT-549 breast
MDA-MB-435 melanoma = system: MDA-MB-435 melanoma
SW-620 colon = system: SW-620 colon
MCF7 breast = system: MCF7 breast
HCC-2998 colon = system: HCC-2998 colon
KM12 colon = system: KM12 colon
HCT-116 colon = system: HCT-116 colon

Measured: growth

[N-]=[N+]=NCC1OC(n2cnc3c(NC(=O)Nc4ccccc4)ncnc32)C2OC(=O)CC12 (stereo unspecified)
inactive: SR leukemia 90.1% | RPMI-8226 leukemia 98.4% | OVCAR-8 ovarian 103% | OVCAR-5 ovarian 95.7% | OVCAR-4 ovarian 106% | SK-OV-3 ovarian 106% | IGROV1 ovarian 91.3% | OVCAR-3 ovarian 95.1% | HS 578T breast 112% | NCI/ADR-RES ovarian 102% | T-47D breast 103% | BT-549 breast 104% | MDA-MB-435 melanoma 109% | SW-620 colon 105% | MCF7 breast 92.3% | HCC-2998 colon 107% | KM12 colon 106%

CS(=O)(=O)Nc1cc(-c2ccc3ncnc(Nc4ccc5c(cnn5Cc5ccncc5)c4)c3c2)cnc1Cl
active: IGROV1 ovarian 0.593% | HS 578T breast -6.14% | T-47D breast 2.48%
inactive: SR leukemia 44.6% | RPMI-8226 leukemia 64.3% | OVCAR-8 ovarian 82.5% | OVCAR-5 ovarian 59% | OVCAR-4 ovarian 84.8% | SK-OV-3 ovarian 54.9% | NCI/ADR-RES ovarian 88.2% | BT-549 breast 16.1% | MDA-MB-435 melanoma 63.2% | SW-620 colon 68.6% | MCF7 breast 31.3% | HCT-116 colon 75.2% | HCC-2998 colon 73.7% | KM12 colon 93.4%

COc1ccc(/C=C2\CN(C(=O)C(Cl)Cl)C/C(=C\c3ccc(OC)c(OC)c3)C2=O)cc1OC
inactive: OVCAR-8 ovarian 19.1% | OVCAR-5 ovarian 10.6% | OVCAR-4 ovarian 19.8% | SK-OV-3 ovarian 48.3% | HS 578T breast 21.1% | NCI/ADR-RES ovarian 13.7%
active: SR leukemia 6.16% | RPMI-8226 leukemia -5.84% | IGROV1 ovarian -43.9% | T-47D breast 0.33% | BT-549 breast -41% | MDA-MB-435 melanoma -34.3% | SW-620 colon -41.4% | MCF7 breast 0.517% | HCT-116 colon -83.6% | HCC-2998 colon -95.5% | KM12 colon -49.7%

O=C(CN1C(=O)S/C(=C\C(Cl)=C\c2ccccc2)C1=O)NC1CCS(=O)(=O)C1 (stereo unspecified)
inactive: SR leukemia 14.2% | RPMI-8226 leukemia 21.7% | OVCAR-8 ovarian 47.1% | OVCAR-5 ovarian 110% | OVCAR-4 ovarian 78.7% | SK-OV-3 ovarian 106% | IGROV1 ovarian 41.3% | HS 578T breast 87.4% | NCI/ADR-RES ovarian 84% | T-47D breast 15.7% | BT-549 breast 76.5% | MDA-MB-435 melanoma 66.2% | SW-620 colon 22.6% | MCF7 breast 13.7% | HCC-2998 colon 103% | KM12 colon 65.4%
active: HCT-116 colon 5.67%

COc1cc(/C=C/c2cc(/C=C/c3ccc(O)c(OC)c3)n(C(=O)Nc3ccc(Cl)cc3)n2)ccc1O
active: SR leukemia 1.52% | RPMI-8226 leukemia 2.91% | OVCAR-8 ovarian -19.8% | SK-OV-3 ovarian -0.374% | IGROV1 ovarian 9.93% | HS 578T breast 8.23% | BT-549 breast -14.4% | MDA-MB-435 melanoma 2.46% | SW-620 colon 9.56% | MCF7 breast 5.36% | HCT-116 colon 4.61% | HCC-2998 colon 4.55% | KM12 colon 3.53%
inactive: OVCAR-5 ovarian 10.9% | OVCAR-4 ovarian 13.3% | NCI/ADR-RES ovarian 17.5% | T-47D breast 18.5%

CCn1cc(C(=O)N/N=C/c2ccccc2)c(=O)c2cc(F)c(N3CCNC(C)C3)c(F)c21 (stereo unspecified)
active: SR leukemia -14.6% | RPMI-8226 leukemia -42.4% | MDA-MB-435 melanoma -88.1% | SW-620 colon -81.1% | MCF7 breast -84.4% | HCC-2998 colon -82.9% | KM12 colon -89.4%
inactive: OVCAR-8 ovarian 28.4% | OVCAR-5 ovarian 67% | OVCAR-4 ovarian 70.7% | SK-OV-3 ovarian 104% | IGROV1 ovarian 58% | HS 578T breast 69.7% | NCI/ADR-RES ovarian 56% | T-47D breast 63.6% | BT-549 breast 77.8% | HCT-116 colon 57.6%

COc1cc2c(cc1OCCCN1CCN(C(=S)SCCC(C#N)(c3ccccc3)c3ccccc3)CC1)N=C[C@@H]1CCCN1C2=O
active: SR leukemia -37.6% | RPMI-8226 leukemia -19.3% | OVCAR-8 ovarian -0.777% | OVCAR-5 ovarian -46.2% | OVCAR-4 ovarian -19.2% | SK-OV-3 ovarian -7.04% | IGROV1 ovarian -89.4% | HS 578T breast -54.4% | T-47D breast -50.5% | BT-549 breast -89.7% | MDA-MB-435 melanoma -15.2% | SW-620 colon -100% | MCF7 breast -86.1% | HCT-116 colon -93.5% | HCC-2998 colon -86.8% | KM12 colon -75.1%
inactive: NCI/ADR-RES ovarian 22.3%

N#Cc1c(-c2ccccc2)nc2c(c(-c3ccc(Cl)cc3)nn2-c2ccccc2)c1-c1ccc([N+](=O)[O-])cc1
inactive: SR leukemia 63.4% | RPMI-8226 leukemia 101% | OVCAR-8 ovarian 98.5% | OVCAR-5 ovarian 99.9% | OVCAR-4 ovarian 109% | SK-OV-3 ovarian 102% | IGROV1 ovarian 103% | HS 578T breast 104% | NCI/ADR-RES ovarian 101% | T-47D breast 90.2% | BT-549 breast 111% | MDA-MB-435 melanoma 103% | SW-620 colon 96.1% | MCF7 breast 91.7% | HCT-116 colon 88.9% | HCC-2998 colon 120% | KM12 colon 102%

CN(C)/C(N)=N/N=C(\c1ccccc1)c1ccccn1
inactive: SR leukemia 85.5% | RPMI-8226 leukemia 92.1% | OVCAR-8 ovarian 103% | OVCAR-5 ovarian 102% | OVCAR-4 ovarian 86.6% | SK-OV-3 ovarian 113% | IGROV1 ovarian 93.7% | HS 578T breast 97.8% | NCI/ADR-RES ovarian 98.3% | T-47D breast 110% | BT-549 breast 99.8% | MDA-MB-435 melanoma 113% | SW-620 colon 104% | MCF7 breast 105% | HCT-116 colon 89.5% | KM12 colon 99.1%

Cc1ccc(C(=O)c2ccc(CC(=O)N/N=C/c3cccc(O)c3O)n2C)cc1
inactive: RPMI-8226 leukemia 35.1% | OVCAR-8 ovarian 38.6% | OVCAR-5 ovarian 72.6% | OVCAR-4 ovarian 29.1% | SK-OV-3 ovarian 68% | IGROV1 ovarian 51.2% | HS 578T breast 87.4% | NCI/ADR-RES ovarian 19.2% | T-47D breast 25.9% | BT-549 breast 45.8% | MDA-MB-435 melanoma 61.1% | SW-620 colon 34.3% | MCF7 breast 16.1% | HCT-116 colon 30.8% | KM12 colon 44.2%
active: SR leukemia 8.86%

C#CCOc1cccc(Nc2ncnc3c2ncn3C2CCN(C(=O)CCl)C2)c1 (stereo unspecified)
active: SR leukemia -23.8% | RPMI-8226 leukemia -49.8% | OVCAR-8 ovarian 5.81% | OVCAR-5 ovarian -88.4% | OVCAR-4 ovarian -51.7% | IGROV1 ovarian -58.3% | T-47D breast -45.2% | BT-549 breast -62.5% | MDA-MB-435 melanoma -23.8% | SW-620 colon -64.2% | MCF7 breast -50.9% | HCC-2998 colon -22.8%
inactive: SK-OV-3 ovarian 48.4% | HS 578T breast 14% | NCI/ADR-RES ovarian 15.7% | KM12 colon 23.7%

Nc1ccc(Br)cc1C(F)(F)F
inactive: SR leukemia 112% | RPMI-8226 leukemia 115% | OVCAR-8 ovarian 100% | OVCAR-5 ovarian 94.9% | OVCAR-4 ovarian 124% | SK-OV-3 ovarian 103% | IGROV1 ovarian 114% | HS 578T breast 113% | NCI/ADR-RES ovarian 106% | T-47D breast 96.7% | BT-549 breast 107% | MDA-MB-435 melanoma 117% | SW-620 colon 111% | MCF7 breast 106% | HCT-116 colon 103% | HCC-2998 colon 114% | KM12 colon 112%

O=c1cc(C(F)(F)F)c2cc(-c3cc4ccccc4c(=O)o3)c(O)cc2o1
inactive: SR leukemia 85.5% | RPMI-8226 leukemia 17.7% | OVCAR-8 ovarian 87% | OVCAR-5 ovarian 103% | OVCAR-4 ovarian 64% | SK-OV-3 ovarian 73.3% | IGROV1 ovarian 92.6% | HS 578T breast 79.5% | NCI/ADR-RES ovarian 78.9% | T-47D breast 49.4% | BT-549 breast 63.6% | MDA-MB-435 melanoma 72.8% | SW-620 colon 86.1% | MCF7 breast 77.4% | HCT-116 colon 71.7% | HCC-2998 colon 92.8% | KM12 colon 76.5%

Cc1nn(-c2ccc([N+](=O)[O-])cc2)c2ncnc(N/N=C/c3ccccc3O)c12
inactive: OVCAR-8 ovarian 14.5% | OVCAR-5 ovarian 55.8% | OVCAR-4 ovarian 16.5% | HS 578T breast 44% | BT-549 breast 30.6% | MDA-MB-435 melanoma 26.5% | SW-620 colon 25.1% | MCF7 breast 11.9% | HCT-116 colon 18.1% | HCC-2998 colon 40.4% | KM12 colon 22.3%
active: SR leukemia 4.55% | RPMI-8226 leukemia 1.23% | SK-OV-3 ovarian 3.11% | IGROV1 ovarian 9.22% | NCI/ADR-RES ovarian 6.28%

CCOC(=O)c1cnn(CC(C)O)c1NC(=O)NCc1ccccc1C(F)(F)F (stereo unspecified)
inactive: SR leukemia 82.3% | RPMI-8226 leukemia 116% | OVCAR-8 ovarian 97.6% | OVCAR-5 ovarian 102% | OVCAR-4 ovarian 98.6% | SK-OV-3 ovarian 101% | IGROV1 ovarian 95.5% | HS 578T breast 110% | NCI/ADR-RES ovarian 100% | T-47D breast 105% | BT-549 breast 91.4% | MDA-MB-435 melanoma 104% | SW-620 colon 105% | MCF7 breast 95.5% | HCT-116 colon 84.8% | HCC-2998 colon 93.8% | KM12 colon 99.4%

NCCCNc1nc2ccccc2c2c(=O)c3cc(Cl)ccc3sc12
inactive: OVCAR-4 ovarian 33.4% | SK-OV-3 ovarian 77.6% | HS 578T breast 43% | BT-549 breast 83%
active: SR leukemia -44.3% | RPMI-8226 leukemia -37.9% | OVCAR-8 ovarian -48.4% | OVCAR-5 ovarian -11.5% | IGROV1 ovarian -1.46% | NCI/ADR-RES ovarian -4.11% | T-47D breast -6.77% | MDA-MB-435 melanoma -71.1% | SW-620 colon -90.6% | MCF7 breast -75.4% | HCT-116 colon -92.5% | KM12 colon -67.4%

O=[N+]([O-])c1c(O)c(Cl)cc(Cl)c1Cl
inactive: SR leukemia 87.9% | RPMI-8226 leukemia 97.9% | OVCAR-8 ovarian 101% | OVCAR-5 ovarian 91.6% | OVCAR-4 ovarian 109% | SK-OV-3 ovarian 99.2% | IGROV1 ovarian 111% | HS 578T breast 117% | NCI/ADR-RES ovarian 95.6% | T-47D breast 97.6% | BT-549 breast 106% | MDA-MB-435 melanoma 114% | SW-620 colon 115% | MCF7 breast 98.8% | HCT-116 colon 100% | HCC-2998 colon 96.5% | KM12 colon 112%

COc1ccc(Oc2ccc(/C=C/C(=O)c3cc4ccccc4oc3=O)cc2)cc1
inactive: SR leukemia 80.9% | RPMI-8226 leukemia 59.6% | OVCAR-8 ovarian 93.5% | OVCAR-5 ovarian 112% | OVCAR-4 ovarian 80.7% | SK-OV-3 ovarian 92.4% | IGROV1 ovarian 70.1% | HS 578T breast 101% | NCI/ADR-RES ovarian 85.6% | T-47D breast 84.6% | BT-549 breast 81% | MDA-MB-435 melanoma 89.3% | SW-620 colon 103% | MCF7 breast 25.9% | HCT-116 colon 56.6% | HCC-2998 colon 108% | KM12 colon 85.9%
